According to PubChem BioAssay AID1159580 (chemical genetic matrix, 2015):
Several values for one entry are separate records, joined by “and”; a condition that tells them apart may be missing. Equal values may be shown once. Among all 5,500 compounds or so, about 2,000 (36%) were called active. Roughly 18% stayed inconclusive and do not appear here. No stated cut-off is given here; in the data, active means normalized growth mostly below about 0.91 (no sharp cut-off); inconclusive means no clear call, values can overlap the other calls; inactive means mostly above about 0.92. The list shows a part of the results.

Assay: chemical genetic growth profiling, strain panel (AID 1159580);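 further: tested at 20 µM; growth read once vehicle control cultures reached saturation at 30 °C; 1 = growth at the plate median or of vehicle wells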
Details: S. cerevisiae deletion strains, growth OD

Q: For `COC(=O)c1c(C)cc(OC)cc1O`, which normalized growth (locus YAL013W, strain DEP1, stronger effect = lower value) is on record?
A: The normalized growth was 1.02 (inactive).

Q: What about the normalized growth (locus YAL021C, strain ccr4, stronger effect = lower value) of the same compound?
A: The normalized growth was 1.02 (inactive).

Q: What about the normalized growth (locus YAL026C, strain drs2, stronger effect = lower value) of the same compound?
A: The normalized growth was 0.984 (inactive).

Q: What about the normalized growth (locus YAL030W, strain snc1, stronger effect = lower value) of the same compound?
A: The normalized growth was 0.971 (inactive).

Q: And the normalized growth (locus YBL061C, strain skt5, stronger effect = lower value)?
A: Its normalized growth is 0.988 (inactive).

Q: And the normalized growth (locus YBR009C, strain hhf1, stronger effect = lower value)?
A: The normalized growth was 0.978 (inactive).

Q: What about the normalized growth (locus YBR021W, strain FUR4, stronger effect = lower value) of the same compound?
A: Its normalized growth is 1.02 (inactive).

Q: And the normalized growth (locus YBR023C, strain chs3, stronger effect = lower value)?
A: The normalized growth was 0.973 (inactive).

Q: What about the normalized growth (locus YBR171W, strain sec66, stronger effect = lower value) of the same compound?
A: Its normalized growth is 0.961 (inactive).

Q: What about the normalized growth (locus YBR229C, strain ROT2, stronger effect = lower value) of the same compound?
A: The normalized growth was 0.996 (inactive).

Q: What about the normalized growth (locus YBR231C, strain swc5, stronger effect = lower value) of the same compound?
A: Its normalized growth is 0.978 (inactive).

Q: And the normalized growth (locus YBR279W, strain paf1, stronger effect = lower value)?
A: Its normalized growth is 0.988 (inactive).

Q: And the normalized growth (locus YCL011C, strain gbp2, stronger effect = lower value)?
A: Its normalized growth is 0.969 (inactive).

Q: And the normalized growth (locus YCL016C, strain dcc1, stronger effect = lower value)?
A: The normalized growth was 0.966 (inactive).

Q: And the normalized growth (locus YCL029C, strain bik1, stronger effect = lower value)?
A: The normalized growth was 0.976 (inactive).

Q: What about the normalized growth (locus YCL069W, strain vba3, stronger effect = lower value) of the same compound?
A: The normalized growth was 0.989 (inactive).

Q: What about the normalized growth (locus YCR088W, strain abp1, stronger effect = lower value) of the same compound?
A: The normalized growth was 0.971 (inactive).

Q: And the normalized growth (locus YDL005C, strain med2, stronger effect = lower value)?
A: Its normalized growth is 0.985 (inactive).

Q: What about the normalized growth (locus YDL035C, strain GPR1, stronger effect = lower value) of the same compound?
A: Its normalized growth is 1 (inactive).

Q: And the normalized growth (locus YDL040C, strain nat1, stronger effect = lower value)?
A: Its normalized growth is 0.98 (inactive).

Q: What about the normalized growth (locus YDL074C, strain BRE1, stronger effect = lower value) of the same compound?
A: Its normalized growth is 1.02 (inactive).

Q: And the normalized growth (locus YDL101C, strain DUN1, stronger effect = lower value)?
A: Its normalized growth is 1 (inactive).

Q: What about the normalized growth (locus YDL134C, strain PPH21, stronger effect = lower value) of the same compound?
A: Its normalized growth is 1 (inactive).

Q: And the normalized growth (locus YDL185W, strain tfp1, stronger effect = lower value)?
A: Its normalized growth is 0.987 (inactive).

Q: And the normalized growth (locus YDL192W, strain arf1, stronger effect = lower value)?
A: Its normalized growth is 0.985 (inactive).

Q: What about the normalized growth (locus YDR001C, strain nth1, stronger effect = lower value) of the same compound?
A: The normalized growth was 0.983 (inactive).

Q: What about the normalized growth (locus YDR069C, strain doa4, stronger effect = lower value) of the same compound?
A: The normalized growth was 0.98 (inactive).

Q: What about the normalized growth (locus YDR101C, strain arx1, stronger effect = lower value) of the same compound?
A: Its normalized growth is 0.954 (inactive).

Q: And the normalized growth (locus YDR137W, strain rgp1, stronger effect = lower value)?
A: The normalized growth was 1.01 (inactive).

Q: What about the normalized growth (locus YDR150W, strain NUM1, stronger effect = lower value) of the same compound?
A: Its normalized growth is 0.989 (inactive).

Q: And the normalized growth (locus YDR159W, strain sac3, stronger effect = lower value)?
A: Its normalized growth is 0.953 (inactive).

Q: What about the normalized growth (locus YDR162C, strain NBP2, stronger effect = lower value) of the same compound?
A: Its normalized growth is 0.997 (inactive).

Q: What about the normalized growth (locus YDR195W, strain ref2) of the same compound?
A: The normalized growth was 1.03 (inactive).

Q: What about the normalized growth (locus YDR297W, strain sur2, stronger effect = lower value) of the same compound?
A: The normalized growth was 0.984 (inactive).

Q: What about the normalized growth (locus YDR318W, strain mcm21, stronger effect = lower value) of the same compound?
A: The normalized growth was 0.962 (inactive).

Q: And the normalized growth (locus YDR334W, strain swr1, stronger effect = lower value)?
A: The normalized growth was 0.984 (inactive).

Q: What about the normalized growth (locus YDR335W, strain msn5, stronger effect = lower value) of the same compound?
A: Its normalized growth is 0.994 (inactive).

Q: And the normalized growth (locus YDR388W, stronger effect = lower value)?
A: Its normalized growth is 0.986 (inactive).

Q: And the normalized growth (locus YDR392W, strain spt3, stronger effect = lower value)?
A: The normalized growth was 0.913 (inactive).

Q: What about the normalized growth (locus YDR502C, strain sam2, stronger effect = lower value) of the same compound?
A: The normalized growth was 0.962 (inactive).

Q: What about the normalized growth (locus YEL003W, strain gim4, stronger effect = lower value) of the same compound?
A: Its normalized growth is 0.975 (inactive).

Q: And the normalized growth (locus YEL037C, strain rad23, stronger effect = lower value)?
A: Its normalized growth is 0.991 (inactive).

Q: What about the normalized growth (locus YEL061C, strain CIN8 (second series), stronger effect = lower value) of the same compound?
A: The normalized growth was 0.98 (inactive).

Q: What about the normalized growth (locus YEL061C, strain CIN8, stronger effect = lower value) of the same compound?
A: The normalized growth was 0.989 (inactive).

Q: What about the normalized growth (locus YER015W, strain faa2, stronger effect = lower value) of the same compound?
A: The normalized growth was 0.98 (inactive).

Q: What about the normalized growth (locus YER016W, strain bim1, stronger effect = lower value) of the same compound?
A: Its normalized growth is 0.984 (inactive).

Q: What about the normalized growth (locus YER110C, stronger effect = lower value) of the same compound?
A: The normalized growth was 0.947 (inactive).

Q: What about the normalized growth (locus YER111C, strain swi4, stronger effect = lower value) of the same compound?
A: The normalized growth was 0.966 (inactive).

Q: What about the normalized growth (locus YER155C, strain BEM2 (second series), stronger effect = lower value) of the same compound?
A: The normalized growth was 0.858 (active).

Q: What about the normalized growth (locus YER155C, strain BEM2, stronger effect = lower value) of the same compound?
A: The normalized growth was 0.994 (inactive).

Q: What about the normalized growth (locus YER167W, strain BCK2, stronger effect = lower value) of the same compound?
A: Its normalized growth is 0.993 (inactive).

Q: And the normalized growth (locus YFR010W, strain ubp6, stronger effect = lower value)?
A: The normalized growth was 0.992 (inactive).

Q: What about the normalized growth (locus YGL078C, strain dbp3, stronger effect = lower value) of the same compound?
A: Its normalized growth is 0.993 (inactive).

Q: What about the normalized growth (locus YGL086W, strain mad1, stronger effect = lower value) of the same compound?
A: Its normalized growth is 0.988 (inactive).

Q: And the normalized growth (locus YGL167C, strain pmr1, stronger effect = lower value)?
A: Its normalized growth is 0.977 (inactive).

Q: What about the normalized growth (locus YGL173C, strain kem1, stronger effect = lower value) of the same compound?
A: The normalized growth was 0.971 (inactive).

Q: What about the normalized growth (locus YGL227W, strain vid30, stronger effect = lower value) of the same compound?
A: The normalized growth was 0.969 (inactive).

Q: What about the normalized growth (locus YGL240W, strain doc1, stronger effect = lower value) of the same compound?
A: Its normalized growth is 0.938 (inactive).

Q: What about the normalized growth (locus YGL248W, strain PDE1, stronger effect = lower value) of the same compound?
A: Its normalized growth is 0.997 (inactive).

Q: And the normalized growth (locus YGL253W, strain hxk2, stronger effect = lower value)?
A: Its normalized growth is 0.979 (inactive).

Q: And the normalized growth (locus YGR078C, strain PAC10, stronger effect = lower value)?
A: The normalized growth was 0.984 (inactive).

Q: And the normalized growth (locus YGR135W, strain pre9, stronger effect = lower value)?
A: The normalized growth was 0.962 (inactive).

Q: And the normalized growth (locus YGR229C, strain SMI1, stronger effect = lower value)?
A: Its normalized growth is 1.03 (inactive).

Q: And the normalized growth (locus YGR252W, strain gcn5, stronger effect = lower value)?
A: Its normalized growth is 1.02 (inactive).

Q: What about the normalized growth (locus YHR013C, strain ard1, stronger effect = lower value) of the same compound?
A: Its normalized growth is 1.02 (inactive).

Q: What about the normalized growth (locus YHR027C, strain rpn1, stronger effect = lower value) of the same compound?
A: Its normalized growth is 0.997 (inactive).

Q: What about the normalized growth (locus YHR030C, strain SLT2, stronger effect = lower value) of the same compound?
A: The normalized growth was 0.993 (inactive) and 1.04 (inactive).

Q: And the normalized growth (locus YHR079C, strain IRE1 (second series), stronger effect = lower value)?
A: The normalized growth was 0.961 (inactive).

Q: And the normalized growth (locus YHR079C, strain IRE1, stronger effect = lower value)?
A: Its normalized growth is 1.02 (inactive).

Q: And the normalized growth (locus YHR094C, strain hxt1, stronger effect = lower value)?
A: The normalized growth was 0.99 (inactive).

Q: What about the normalized growth (locus YHR129C, strain ARP1, stronger effect = lower value) of the same compound?
A: Its normalized growth is 0.999 (inactive).

Q: What about the normalized growth (locus YHR142W, strain chs7, stronger effect = lower value) of the same compound?
A: Its normalized growth is 0.954 (inactive).

Q: And the normalized growth (locus YHR200W, strain rpn10, stronger effect = lower value)?
A: Its normalized growth is 0.965 (inactive).

Q: What about the normalized growth (locus YIL066C, strain RNR3, stronger effect = lower value) of the same compound?
A: The normalized growth was 1 (inactive).

Q: And the normalized growth (locus YIL073C, strain SPO22, stronger effect = lower value)?
A: Its normalized growth is 0.991 (inactive).

Q: And the normalized growth (locus YIL125W, strain kgd1, stronger effect = lower value)?
A: The normalized growth was 0.984 (inactive).

Q: What about the normalized growth (locus YIR030C, strain dcg1, stronger effect = lower value) of the same compound?
A: Its normalized growth is 0.972 (inactive).

Q: And the normalized growth (locus YJL092W, strain hpr5, stronger effect = lower value)?
A: The normalized growth was 0.978 (inactive).

Q: What about the normalized growth (locus YJL095W, strain BCK1 (second series), stronger effect = lower value) of the same compound?
A: Its normalized growth is 0.996 (inactive).

Q: What about the normalized growth (locus YJL095W, strain BCK1, stronger effect = lower value) of the same compound?
A: The normalized growth was 0.971 (inactive) and 1.02 (inactive).

Q: What about the normalized growth (locus YJL115W, strain asf1, stronger effect = lower value) of the same compound?
A: The normalized growth was 0.987 (inactive).

Q: What about the normalized growth (locus YJL129C, strain trk1, stronger effect = lower value) of the same compound?
A: Its normalized growth is 0.965 (inactive).

Q: And the normalized growth (locus YJL134W, strain LCB3, stronger effect = lower value)?
A: The normalized growth was 0.999 (inactive).

Q: And the normalized growth (locus YJL154C, strain vps35, stronger effect = lower value)?
A: The normalized growth was 0.98 (inactive).

Q: What about the normalized growth (locus YJL164C, strain tpk1, stronger effect = lower value) of the same compound?
A: The normalized growth was 0.969 (inactive).

Q: And the normalized growth (locus YJL166W, strain qcr8, stronger effect = lower value)?
A: Its normalized growth is 0.972 (inactive).

Q: And the normalized growth (locus YJL168C, strain set2, stronger effect = lower value)?
A: The normalized growth was 0.986 (inactive).

Q: What about the normalized growth (locus YJL187C, strain SWE1 (second series), stronger effect = lower value) of the same compound?
A: The normalized growth was 0.998 (inactive).

Q: What about the normalized growth (locus YJL187C, strain SWE1, stronger effect = lower value) of the same compound?
A: Its normalized growth is 0.982 (inactive).

Q: What about the normalized growth (locus YJR043C, strain POL32, stronger effect = lower value) of the same compound?
A: Its normalized growth is 0.966 (inactive).

Q: What about the normalized growth (locus YJR066W, strain TOR1, stronger effect = lower value) of the same compound?
A: The normalized growth was 0.965 (inactive).
